{"source": "paper PMC5540273", "about": "(PLoS ONE, 2017);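 further: KINOMEscan kinase panel screen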", "data": [{"system": "FRK", "conditions": "concentration: 1 μM, replicates: in singlicate; n = 1", "units": {"%Inh": "%"}, "values": [{"smiles": "Cn1cncc1-c1ccc2ncnc(Nc3ccc(OCc4ccccc4)cc3)c2c1", "note": "[GW320571]", "%Inh": 8}, {"smiles": "Cc1cc(-c2ccc3c(c2)CC[C@@H](N[C@@H](C)c2ccccc2)C3)cnc1N.Cl", "note": "[GW412617]", "%Inh": 19}, {"smiles": "Fc1cccc(COc2nnc(-c3ccc4c(c3)CCO4)o2)c1", "%Inh": 0}, {"smiles": "O=C(Nc1n[nH]c2cc(-c3cccc(F)c3F)ccc12)C1CC1", "note": "[SB-733894]", "%Inh": 0}, {"smiles": "COc1cc(Nc2nccc(N3CCC(NC(=O)Nc4cc(C)ccc4C)C3)n2)cc(OC)c1OC", "note": "(stereo not shown) [GSK1379762]", "%Inh": 8}, {"smiles": "CC(C)(C)c1ccc(C(=O)Nc2cn3cc(Cl)ccc3n2)cc1", "%Inh": 12}, {"smiles": "COc1ccc2nc(-c3cccc(C)n3)nc(Nc3ccncc3)c2c1", "note": "[GSK204919]", "%Inh": 9}, {"smiles": "Cc1c(O)cccc1Nc1ccnc2ccc(C(F)(F)F)cc12.Cl", "note": "[GW466413]", "%Inh": 79}, {"smiles": "Cc1ccc(-c2cc(-c3c[nH]nc3-c3ccccn3)ccn2)cc1", "note": "[GW684088]", "%Inh": 4}, {"smiles": "O=S(=O)(c1ccc(-c2ccnc3[nH]ccc23)cc1)N1CCCC1", "note": "[GSK846226]", "%Inh": 0}, {"smiles": "Cn1ccc2ncnc(Oc3cccc(C(=O)Nc4ccccc4)c3)c21", "%Inh": 27}, {"smiles": "CCCc1ccc(S(=O)(=O)NC2CCN(c3ccnc(Nc4ccc(F)cc4)n3)C2)cc1", "note": "(stereo not shown) [GSK1379715]", "%Inh": 8}, {"smiles": "O=C1NC(=O)C(N2CCc3ccccc32)=C1c1ccccc1Cl", "note": "[SB-373598]", "%Inh": 20}, {"smiles": "COC(=O)c1c(-c2ccccc2)c2cc(OC)ccc2c(=O)n1Cc1ccccc1", "%Inh": 45}, {"smiles": "COc1cccc(-c2cc(-c3c[nH]nc3-c3ccccn3)ccn2)c1", "note": "[GW680338]", "%Inh": 10}, {"smiles": "COc1cc2ncnc(Nc3ccc4nc(-c5ccccc5)[nH]c4c3)c2cc1OC.Cl", "note": "[GW282450]", "%Inh": 0}, {"smiles": "COC(=O)c1c(-c2ccccc2)c2cc(C(=O)O)ccc2c(=O)n1Cc1ccccc1", "%Inh": 48}, {"smiles": "Cc1cccc(-c2nc(Nc3ccncc3)c3ccccc3n2)n1", "note": "[GW855857]", "%Inh": 15}, {"smiles": "Cc1cccc(-c2nc(-c3ccc(S(C)(=O)=O)cc3)sc2-c2ccnc(NCCc3ccccc3)c2)c1", "%Inh": 66}, {"smiles": "CN(C)CCN(C)C(=O)c1cc(-c2ccncc2)c(-c2ccc(Cl)c(O)c2)o1.Cl.Cl", "note": "[SB-710397]", "%Inh": 43}, {"smiles": "Cc1nnc(-c2ccc3occ(-c4ccc(S(C)=O)cc4)c3c2)[nH]1", "note": "(stereo not shown)", "%Inh": 1}, {"smiles": "COc1cc2nccc(Nc3ccc(NC(=O)c4ccc(C)cc4)c(O)c3)c2cc1OC.Cl", "note": "[GW440132]", "%Inh": 25}, {"smiles": "Cc1cccc(-c2cc(Nc3ccncc3)c3ccccc3n2)n1", "note": "[GSK223675]", "%Inh": 0}, {"smiles": "Cn1ccc2ncnc(Oc3ccc(Nc4nc5ccccc5[nH]4)cc3)c21", "%Inh": 0}, {"smiles": "Cc1cc(NCC(c2ccccc2)c2ccccc2)nc(NCc2ccc(C(F)(F)F)cc2)n1", "note": "[GW497681]", "%Inh": 0}, {"smiles": "Cc1cccc(-c2nc(C)cc(Nc3ccncc3)n2)n1", "note": "[GSK257997]", "%Inh": 0}, {"smiles": "Cl.c1ccc(-c2n[nH]cc2-c2ccnc(-c3ccc(CN4CCOCC4)cc3)c2)nc1", "note": "[GW776245]", "%Inh": 0}, {"smiles": "Cc1ccc(NC(=O)Nc2cc(C(C)(C)C)nn2-c2ccccc2)cc1", "note": "[GSK1014915]", "%Inh": 22}, {"smiles": "CC1=C(C(=O)Nc2cc3cn[nH]c3cc2F)C(c2ccc(C(F)(F)F)cc2)CC(=O)N1", "note": "(stereo not shown) [GSK429286]", "%Inh": 18}, {"smiles": "Nc1nc(-c2nccs2)c(-c2ccnc3ccccc23)s1", "note": "[GW693542]", "%Inh": 0}, {"smiles": "COc1ccc(C2=C(Nc3cccc(C(=O)O)c3)C(=O)NC2=O)cc1", "note": "[SB-390765]", "%Inh": 0}, {"smiles": "O=C(O)COc1ncnc2cc(-c3ccc4[nH]ncc4c3)sc12", "%Inh": 100}, {"smiles": "Cc1cccc(-c2nc(Nc3cccc(C(N)=O)c3)c3ccccc3n2)n1", "note": "[GW876019]", "%Inh": 16}, {"smiles": "CC(C)(C)c1ccc(C(=O)Nc2cn3cc(-c4cccnc4)ccc3n2)cc1", "%Inh": 23}, {"smiles": "COc1ccccc1CNC(=O)c1cc(C(=O)c2ccccc2C)c[nH]1", "note": "[GSK364507]", "%Inh": 0}]}, {"system": "FYN", "conditions": "concentration: 1 μM, replicates: in singlicate; n = 1", "units": {"%Inh": "%"}, "values": [{"smiles": "Cn1cncc1-c1ccc2ncnc(Nc3ccc(OCc4ccccc4)cc3)c2c1", "note": "[GW320571]", "%Inh": 12}, {"smiles": "Cc1cc(-c2ccc3c(c2)CC[C@@H](N[C@@H](C)c2ccccc2)C3)cnc1N.Cl", "note": "[GW412617]", "%Inh": 27}, {"smiles": "Fc1cccc(COc2nnc(-c3ccc4c(c3)CCO4)o2)c1", "%Inh": 0}, {"smiles": "O=C(Nc1n[nH]c2cc(-c3cccc(F)c3F)ccc12)C1CC1", "note": "[SB-733894]", "%Inh": 0}, {"smiles": "COc1cc(Nc2nccc(N3CCC(NC(=O)Nc4cc(C)ccc4C)C3)n2)cc(OC)c1OC", "note": "(stereo not shown) [GSK1379762]", "%Inh": 0}, {"smiles": "CC(C)(C)c1ccc(C(=O)Nc2cn3cc(Cl)ccc3n2)cc1", "%Inh": 99.3}, {"smiles": "COc1ccc2nc(-c3cccc(C)n3)nc(Nc3ccncc3)c2c1", "note": "[GSK204919]", "%Inh": 13}, {"smiles": "Cc1c(O)cccc1Nc1ccnc2ccc(C(F)(F)F)cc12.Cl", "note": "[GW466413]", "%Inh": 68}, {"smiles": "Cc1ccc(-c2cc(-c3c[nH]nc3-c3ccccn3)ccn2)cc1", "note": "[GW684088]", "%Inh": 0}, {"smiles": "O=S(=O)(c1ccc(-c2ccnc3[nH]ccc23)cc1)N1CCCC1", "note": "[GSK846226]", "%Inh": 25}, {"smiles": "Cn1ccc2ncnc(Oc3cccc(C(=O)Nc4ccccc4)c3)c21", "%Inh": 8}, {"smiles": "CCCc1ccc(S(=O)(=O)NC2CCN(c3ccnc(Nc4ccc(F)cc4)n3)C2)cc1", "note": "(stereo not shown) [GSK1379715]", "%Inh": 0}, {"smiles": "O=C1NC(=O)C(N2CCc3ccccc32)=C1c1ccccc1Cl", "note": "[SB-373598]", "%Inh": 18}, {"smiles": "COC(=O)c1c(-c2ccccc2)c2cc(OC)ccc2c(=O)n1Cc1ccccc1", "%Inh": 0}, {"smiles": "COc1cccc(-c2cc(-c3c[nH]nc3-c3ccccn3)ccn2)c1", "note": "[GW680338]", "%Inh": 11}, {"smiles": "COc1cc2ncnc(Nc3ccc4nc(-c5ccccc5)[nH]c4c3)c2cc1OC.Cl", "note": "[GW282450]", "%Inh": 34}, {"smiles": "COC(=O)c1c(-c2ccccc2)c2cc(C(=O)O)ccc2c(=O)n1Cc1ccccc1", "%Inh": 0}, {"smiles": "Cc1cccc(-c2nc(Nc3ccncc3)c3ccccc3n2)n1", "note": "[GW855857]", "%Inh": 13}, {"smiles": "Cc1cccc(-c2nc(-c3ccc(S(C)(=O)=O)cc3)sc2-c2ccnc(NCCc3ccccc3)c2)c1", "%Inh": 0}, {"smiles": "CN(C)CCN(C)C(=O)c1cc(-c2ccncc2)c(-c2ccc(Cl)c(O)c2)o1.Cl.Cl", "note": "[SB-710397]", "%Inh": 0}, {"smiles": "Cc1nnc(-c2ccc3occ(-c4ccc(S(C)=O)cc4)c3c2)[nH]1", "note": "(stereo not shown)", "%Inh": 0}, {"smiles": "COc1cc2nccc(Nc3ccc(NC(=O)c4ccc(C)cc4)c(O)c3)c2cc1OC.Cl", "note": "[GW440132]", "%Inh": 17}, {"smiles": "Cc1cccc(-c2cc(Nc3ccncc3)c3ccccc3n2)n1", "note": "[GSK223675]", "%Inh": 40}, {"smiles": "Cn1ccc2ncnc(Oc3ccc(Nc4nc5ccccc5[nH]4)cc3)c21", "%Inh": 0}, {"smiles": "Cc1cc(NCC(c2ccccc2)c2ccccc2)nc(NCc2ccc(C(F)(F)F)cc2)n1", "note": "[GW497681]", "%Inh": 0}, {"smiles": "Cc1cccc(-c2nc(C)cc(Nc3ccncc3)n2)n1", "note": "[GSK257997]", "%Inh": 36}, {"smiles": "Cl.c1ccc(-c2n[nH]cc2-c2ccnc(-c3ccc(CN4CCOCC4)cc3)c2)nc1", "note": "[GW776245]", "%Inh": 0}, {"smiles": "Cc1ccc(NC(=O)Nc2cc(C(C)(C)C)nn2-c2ccccc2)cc1", "note": "[GSK1014915]", "%Inh": 4}, {"smiles": "CC1=C(C(=O)Nc2cc3cn[nH]c3cc2F)C(c2ccc(C(F)(F)F)cc2)CC(=O)N1", "note": "(stereo not shown) [GSK429286]", "%Inh": 26}, {"smiles": "Nc1nc(-c2nccs2)c(-c2ccnc3ccccc23)s1", "note": "[GW693542]", "%Inh": 17}, {"smiles": "COc1ccc(C2=C(Nc3cccc(C(=O)O)c3)C(=O)NC2=O)cc1", "note": "[SB-390765]", "%Inh": 0}, {"smiles": "O=C(O)COc1ncnc2cc(-c3ccc4[nH]ncc4c3)sc12", "%Inh": 100}, {"smiles": "Cc1cccc(-c2nc(Nc3cccc(C(N)=O)c3)c3ccccc3n2)n1", "note": "[GW876019]", "%Inh": 0}, {"smiles": "CC(C)(C)c1ccc(C(=O)Nc2cn3cc(-c4cccnc4)ccc3n2)cc1", "%Inh": 0}, {"smiles": "COc1ccccc1CNC(=O)c1cc(C(=O)c2ccccc2C)c[nH]1", "note": "[GSK364507]", "%Inh": 42}]}]}
